Reference: PubChem BioAssay AID602388 (National Center for Advancing Translational Sciences (NCATS), 2012)
Some of the results follow. Results filed as inconclusive are left out. Activity calls are given as the source filed them. Calls come from the whole dose curve; as a rule, active = well fitted inhibition curve with a large enough effect; inconclusive = small, poorly fitted or top-dose-only effect; inactive = flat fitted curve, though single readings scatter.

molecular target: Regulator of G-protein signaling 4 (Homo sapiens) (UniProt P49798); test: qHTS for Inhibitors of Regulator of G Protein Signaling(RGS) 4: Hit Validation; conditions: RGS4 GAP activity, Transcreener GDP fluorescence polarization
Description: G-protein-coupled receptors (GPCRs) are well-established targets for drug discovery and development. Members of the "regulator of G-protein signaling" (RGS)-protein superfamily have recently emerged as critical modulators of specific GPCR signaling pathways. […] Combining specific RGS domain inhibitors with existing GPCR agonists should potentiate cellular responses and could also increase the specificity of action of existing therapeutics. Small molecule modulators of RGS domain activity should also have clinical utility in inhibiting or potentiating the actions of endogenous GPCR agonists. In particular, the diversity of RGS proteins with highly localized and dynamically regulated distributions in the human brain makes this family of proteins attractive targets for pharmacotherapy of central nervous system (CNS) disorders such as Parkinson's disease, schizophrenia, and anxiety. […] This assay was used to screen the NIH Molecular Libraries Small Molecule Repository (MLSMR) in order to identify a small molecule that inhibits RGS4. NIH Chemical Genomics Center [NCGC] NIH Molecular Libraries Probe Centers Network [MLPCN] MLPCN Grant: DA030555 Assay Submitter (PI): David Siderovski, University of North Carolina Chapel Hill (School of Medicine)
Two microliters of 500nM (2x working concentration) is dispensed into black medium-binding solid-bottom Kalypsys plates. Then with the Kalypsys pintool 23nl of control and compounds are transferred; the control compound is […] CCG-4986 (working concentration). […] An initial fluorescent polarization read (620 nm/688 nm) is performed on the Envision before the plate is incubated for 90 minutes at 30 deg C at a relative humidity of 80%. The plate is once more centrifuged at 1000 RPM for 15 seconds and another Envision fluorescent polarization (620 nm/688 nm) read is carried out.

Regulator of G-protein signaling 4 (Homo sapiens), sequence (P49798 whole entry, looked up, the tested form may be a part): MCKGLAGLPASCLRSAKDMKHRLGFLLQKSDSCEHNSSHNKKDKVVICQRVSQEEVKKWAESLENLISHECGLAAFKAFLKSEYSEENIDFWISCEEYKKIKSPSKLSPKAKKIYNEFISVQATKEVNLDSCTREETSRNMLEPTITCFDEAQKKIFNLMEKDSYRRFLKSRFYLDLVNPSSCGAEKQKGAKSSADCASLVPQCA

Potency, active:
O=C(Nc1nc(-c2ccncc2)cs1)C1COc2ccccc2O1 (stereo not drawn) 5.32 µM, Cc1ccc(-c2nc3ccccn3c2Nc2c(C)cccc2C)o1 10.6 µM, Cc1ccc(-n2nc(-c3ccco3)cc2C(=O)NCc2cccnc2)cc1 6.7 µM
